Screening results: PubChem, National Center for Advancing Translational Sciences (NCATS)
A selection: hits, their analogues and other compounds. The true share with any hit is near 2.4%.
D2 antagonist: HTS Assay for Allosteric Antagonists of the Human D2 Dopamine Receptor: Primary Screen for Antagonists. D(2) dopamine receptor (Homo sapiens), P14416. HEK293 TREx D2 cells, calcium flux, dopamine EC80. inhibition, % at 10 µM. 340,000 compounds, 2% hits. AID 485344, 2010; in the data active means inhibition above about 30%; inactive means below that, where a call was filed; further: 0% is about no effect
Target sequence (P14416 whole entry, looked up): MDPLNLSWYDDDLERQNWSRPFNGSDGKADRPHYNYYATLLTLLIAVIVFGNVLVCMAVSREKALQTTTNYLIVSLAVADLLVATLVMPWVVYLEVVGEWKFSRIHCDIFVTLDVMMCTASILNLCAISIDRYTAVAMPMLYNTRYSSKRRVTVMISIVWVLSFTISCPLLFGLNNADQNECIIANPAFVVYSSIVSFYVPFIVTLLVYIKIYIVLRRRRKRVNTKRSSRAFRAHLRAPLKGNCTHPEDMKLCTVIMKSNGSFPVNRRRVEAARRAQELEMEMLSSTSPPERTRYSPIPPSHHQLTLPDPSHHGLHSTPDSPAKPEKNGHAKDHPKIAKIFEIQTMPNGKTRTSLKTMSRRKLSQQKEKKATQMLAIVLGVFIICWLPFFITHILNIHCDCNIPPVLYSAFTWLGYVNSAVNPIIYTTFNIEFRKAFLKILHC
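Tetracycline-induced HEK293 TREx cells expressing D2 receptor forced-coupled to calcium signalling, loaded with no-wash calcium dye. Compounds added and calcium flux read 180 s, then dopamine added at EC80 and read a further 180 s.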
D2 ag-1: HTS Assay for Allosteric Agonists of the Human D2 Dopamine Receptor: Primary Screen for Agonists; D(2) dopamine receptor (Homo sapiens), P14416; AID 485358, 2010; activation, % at 2 µM; 340,000 compounds, 0.53% hits; HEK293 T-REx D2 cells, calcium flux agonist mode;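 active means activation over 3 SD above normal in the single-dose calcium agonist read, cut at about 30% in these data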; further: 0% is about no effect
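Calcium-flux readout, 1 cycle/sec over 180 s following compound pin transfer, in inducible HEK293 Trex D2 cells (force-coupled); dopamine controls included. Positive calcium responses during this window marked compounds as potential agonists.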
D2 PAM-1: Beta-Arrestin HTS for Positive Allosteric Modulators of the Human D2 Dopamine Receptor: Potentiators; D(2) dopamine receptor (Homo sapiens), P14416; DiscoveRx D2 beta-arrestin cells, luminescence, 90 min; 100% = 57 uM dopamine signal; potentiation, % (test concentration not listed); 360,000 compounds, 0.23% hits; AID 624464, 2012; in the data active means potentiation above about 50%; inconclusive means mostly about 30% to 49%
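PathHunter beta-arrestin assay in DiscoveRx D2 cells. Compounds were added with an EC20 of dopamine (50 nM final) for 90 min at 37 deg C. Luminescence was read 1 h after detection reagent, with 57 uM dopamine as the EC100 control.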
D2 ag-2: Beta-Arrestin HTS for Positive Allosteric Modulators of the Human D2 Dopamine Receptor: Agonists. D(2) dopamine receptor (Homo sapiens), P14416. 360,000 compounds, 0.084% hits. AID 624465, 2012. activation, % (concentration not given with the values). DiscoveRx PathHunter D2 beta-arrestin, luminescence, 90 min; 100% = 57 uM dopamine signal; in the data active means activation above about 40%; inconclusive means between about 15% and that limit
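DiscoveRx PathHunter D2 beta-arrestin cells (2,100/well) attached overnight, then compound-stimulated 90 min at 37 C in HBSS/10 mM HEPES/0.1% Tween-20 buffer; beta-galactosidase complementation read by luminescence after 1 h at ambient temperature. Dopamine 57 uM final (EC100) as control.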
D2 PAM-2: HTS Assay for Positive Allosteric Modulators of the Human D2 Dopamine Receptor: Primary Screen for Potentiators. potentiation, % at 10 µM. D(2) dopamine receptor (Homo sapiens), P14416. 340,000 compounds, 0.34% hits. HEK293 T-REx D2, calcium flux, EC20 dopamine potentiation;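 active means potentiation over 3 SD above the plate norm, cut at about 30% in these data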; further: 0% is about no effect
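Potentiation of an EC20 dopamine calcium response measured kinetically over 180 s, after a preceding 180 s compound-only read flagging agonists. Cells: inducible Hek293 Trex D2 line, 4000/well, cultured overnight at 30 C before dye loading.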
* marks the source's active call; other numbers are inactive results; ? = inconclusive; . = not tested or not shown.

SMILES | D2 antagonist | D2 ag-1 | D2 PAM-1 | D2 ag-2 | D2 PAM-2
COc1cc(C(O)P(=O)(OCC(C)C)OCC(C)C)cc(OC)c1OC (stereo unspecified) | 16 | 0 | 9 | -2 | -8
CN1/C(=C/C=C/c2n(C)c3cc([N+](=O)[O-])c([N+](=O)[O-])cc3[n+]2C)C(C)(C)c2ccccc21 | . | . | -54 | -10 | .
COc1ccccc1N1CCN(CC(O)COc2cccc3ccccc23)CC1 (stereo unspecified) | 86* | 2 | -38 | -6 | -31
COc1cc(/C=C2\SC(=O)N(CC(=O)Nc3ccccc3F)C2=O)cc(Cl)c1O | 18 | 41* | 3 | 5 | -6
COc1cccc(-c2cc(C(=O)Nc3cc(OC)c(OC)c(OC)c3)no2)c1 | 44* | -2 | -5 | 0 | -7
CC(NCc1ccc2c(c1)OCO2)C(=O)N1CCc2ccccc21 (stereo unspecified) | 44* | -1 | -40 | -7 | -27
CC(C)Oc1ccc(S(=O)(=O)N2CCOCC2)cc1NC(=O)Cc1c(F)cccc1Cl | 31* | 0 | 16 | -2 | 11
Cc1cc(C)nc(OC(C(=O)O)C(OCC(C)C)(c2ccccc2)c2ccccc2)n1 (stereo unspecified) | -9 | 2 | 72* | 3 | -6
CC(=O)c1ccc(CCCCc2ccc(C(C)=O)cc2)cc1 | . | . | 6 | 6 | .
CCc1nnc(NC(=O)CSc2nnc(CNc3ccc(Cl)cc3)o2)s1 | 50* | 0 | 4 | 6 | 9
COc1ccccc1C=Cc1ccnc2ccccc12 | . | . | -12 | 0 | .
COC(=O)c1ccc(OCC(O)CN2CCN(CC(O)COc3ccc(C(=O)OC)cc3)CC2)cc1 (stereo unspecified) | 4 | 0 | -4 | -2 | 10
Cc1ccnn2cc3c(=O)n(C)c(=O)n(C)c3c12 | 11 | -2 | . | . | 31*
CCOc1ccccc1CNC(=O)c1cccc(NC(=O)c2nsc3ccccc23)c1 | . | 0 | . | . | 5
COc1ccc(/C=C/C(=O)c2ccc(Cl)s2)cc1O | 37* | 1 | 2 | -5 | -3
COc1ccc(C(=O)NNc2ncnc3c2cnn3-c2cccc(Cl)c2)cc1OC | . | 0 | . | . | -11
CC(=O)N1CCN(C(=S)NC(=O)C23CC4CC(CC(C4)C2)C3)CC1 | -3 | 0 | -13 | -1 | 34*
c1ccc(C(c2nnnn2Cc2ccco2)N2CCN(c3nc4ccccc4s3)CC2)cc1 (stereo unspecified) | 12 | -1 | 26 | 0 | 30*
Cc1c(/C(Cc2ccccc2)=N/O)c2ccccc2n1C | 37* | 4 | 0 | -3 | -2
COc1cc(OC)c(NC(=O)Cc2c(C(=O)O)c(C)cn2C)cc1Cl | . | 0 | . | . | 5
O=C(CCNS(=O)(=O)c1ccccc1)NCCCSc1ccccc1 | 11 | -1 | -12 | -4 | -1
OCC1(CCc2ccccc2)CCCN(C/C=C/c2ccccc2)C1 (stereo unspecified) | 45* | -1 | -21 | 5 | -22
Cc1ccc(CNC(=O)C(NS(=O)(=O)c2ccc3nc(C)sc3c2)C(C)C)cc1 (stereo unspecified) | 0 | 0 | -5 | -3 | -4
COc1ccc(Br)cc1CNC(=O)c1cc(=O)[nH]c2ccc(S(=O)(=O)N3CCCCC3)cc12 | . | -1 | . | . | -14
COc1ccccc1C(C)NCC(=O)NCC(=O)Nc1ccc(F)c(F)c1F (stereo unspecified) | -1 | 0 | -19 | 0 | -11
SMILES | D2 antagonist | D2 ag-1 | D2 PAM-1 | D2 ag-2 | D2 PAM-2
Cc1cc(F)ccc1S(=O)(=O)N1CCCOC1CNC(=O)C(=O)NCCN1CCOCC1 (stereo unspecified) | 5 | 2 | 14 | 3 | 3
COc1cccc(NC(=S)N(CCCN2CCC(C)CC2)Cc2cccs2)c1 | 59* | 2 | -17 | -3 | -35
CC(=O)C1=C(O)C(=O)N(c2ccc(Br)cn2)C1c1ccccc1[N+](=O)[O-] (stereo unspecified) | 31* | 1 | -6 | -3 | 1
O=C(c1cccc(Cl)c1)N1CCN(Cc2ccncc2)CC1 | -19 | 1 | -11 | -4 | 4
CC(C)Cc1nnc(NC(=O)c2cc(-c3ccncc3)nc3ccccc23)s1 | 3 | 1 | 3 | 3 | 18
CC(=O)c1cccc(NS(=O)(=O)c2ccc(N/C=C/C(=O)c3ccc(F)cc3)cc2)c1 | . | . | -2 | 1 | .
NNC(=O)c1ccc(COCC(F)(F)F)cc1 | 53* | 0 | -5 | -1 | 1
Cc1ccc(S(=O)(=O)N2CCC(C(=O)OCC(=O)N(C)C3CCS(=O)(=O)C3)CC2)cc1C (stereo unspecified) | 3 | 0 | -3 | -1 | 0
Cc1ccc(S(=O)(=O)N(C)C)cc1NC(=O)CSc1ncc(C(F)(F)F)cc1Cl | 37* | 1 | -6 | 1 | -39
C=CCn1c(=O)c(C#N)cc2c(=O)n3ccccc3nc21 | 58* | 0 | -7 | -1 | 1
CC1CCCCN1C(=O)c1ccccc1NC(=O)c1ccco1 (stereo unspecified) | 12 | -2 | -16 | -1 | 31*
COc1ccccc1OCC(=O)Nc1cc(Cl)ccc1N1CCCCC1 | . | . | -6 | 1 | .
CC(C)(C)OC(=O)N1CCCC1C(=O)NC(Cc1ccccc1)C(=O)O (stereo unspecified) | 32* | 2 | 1 | -3 | 8
CCOc1ccc(C(=O)Nc2ccccc2NC(C)=O)cc1OCC | 103* | -2 | -9 | 0 | -37
COc1ccc(CC2(CO)CCN(C(C)COc3ccccc3)CC2)cc1 (stereo unspecified) | . | . | 25 | 49* | .
Cc1c(C(=O)N/N=C/c2ccoc2)cccc1[N+](=O)[O-] | 67* | -1 | -9 | 2 | 12
O=c1c2cc(N3CCOCC3)ccc2[nH]c(=S)n1CCCN1CCCCCC1 | 39* | 0 | -50 | 2 | -29
CN(C)c1cc(Nc2ccc(O)cc2)c([N+](=O)[O-])c2nonc12 | -6 | -2 | -4 | -7 | 9
CCN(CC)C(=O)[C@H]1CC(CC(=O)NCc2ccco2)C(=O)N2CCc3c([nH]c4ccc(OC)cc34)[C@]12C (stereo partly specified) | . | . | . | -2 | .
Cn1c(CN2CCN(CC#N)CC2)c(C#N)c2ccccc21 | -13 | 0 | -12 | 0 | -3
C/C(=N\NC(N)=O)c1cc(Cl)cc(Cl)c1O | 54* | 1 | -7 | 6 | -26
CCCN1C(=O)/C(=C/c2ccc(C)s2)NC1=S | 31* | 0 | -2 | -2 | -10
NNc1nc(-c2ccccc2Cl)nc2sc3c(c12)CCCC3 | -7 | 0 | 53* | ? | 13
